The results in this text go back to ChEMBL document CHEMBL4513216, “Probing the Open Global Health Chemical Diversity Library for Multistage-Active Starting Points for Next-Generation Antimalarials” (ACS Infect Dis, 2020).

SMILES strings stand for the structures. The campaign covered roughly 69,000 compounds. About 8,600 (12%) showed an effect of 50% or more. This is one part of a sample in which strong results are shown more often than they occur.

The subject of this test is Plasmodium berghei. The experiment in a line: Screen against P. berghei liver stage (PbLuc), transformed with Luciferase, at 10uM. Conditions: tested at 10 uM. Format: functional, HepG2.
As for `COc1ncc(-c2cc(NCCN(C)C)nc3[nH]ccc23)c(OC)n1`, the INHIBITION is recorded as 49%.

With `CCC(C)Oc1ccccc1Cn1cc2[nH]cccc-2c1=O` (centres undefined), the INHIBITION amounted to 41.5%.

`Cc1[nH]c2ccccc2c1-c1ccnc(N[C@@H](CO)C(C)C)n1`: the INHIBITION worked out at 36.7%.

Turning to `Nc1nc2c(c(N3CCCC3)n1)CCN(Cc1ccccn1)CC2`, the INHIBITION is given as 41.5%.

For the compound `O=C1CN(Cc2cc(O)c3cccc(F)c3n2)CCN1C1CCCC1`, the INHIBITION is on record as 37.7%.

`O=S1(=O)NCC2(CCN(c3ncccn3)CC2)COc2ccccc21`: the INHIBITION is recorded as -21.2%.

Turning to `Cc1cc(CN2CC[C@H]3[C@H]2CCN3S(C)(=O)=O)oc1C`, the INHIBITION is recorded as 16.1%.

For the compound `Cn1nnc2c1CCN(C(=O)C1CC1)C2COCCN1CCCC1` (centres undefined), the INHIBITION is on record as -6.23%.

Regarding `CS(=O)(=O)N1CCO[C@@H]2CN(Cc3ccc(F)cc3)C[C@@H]2C1`, the INHIBITION came out at 61.9%.

In the case of `Cc1ncc(CN(C)CCO)c2cc(C(=O)c3ccc(Br)cc3)oc12`, the INHIBITION came out at 36.8%.

Consider `Cc1c(C(=O)N2CCCC(C(=O)c3nccn3C)C2)c[nH]c(=O)c1C#N` (centres undefined), for which the INHIBITION is 25.1%.

As to `CCS(=O)(=O)N1CCC2(CC1)CC(Oc1ccccn1)CO2` (centres undefined), the INHIBITION was determined as 0.547%.

Take `Cc1ncc2c(n1)CN(CC1CCCCO1)CC2` (centres undefined): the INHIBITION was determined as 3.17%.

For `Cc1nn(C)c(C)c1C(=O)N1CCN(c2ccncc2Cl)CC1`, the INHIBITION is 43.9%.

As to `C=C(C)CN(CC)C(=O)c1cc(F)ccc1N1CCN(C)CC1`, the INHIBITION is 19.8%.

In the case of `CCC(Nc1nc(C(F)(F)F)nc2ccccc12)C(=O)O` (centres undefined), the INHIBITION was -21.3%.

Turning to `CC(C)OCc1ccc(CNC(=O)NC2(CO)CCCC2)cc1`, the INHIBITION came out at 46.1%.

Consider `NC1CCN(C2CCN(c3ccc(-c4ccco4)cc3)CC2)CC1`, for which the INHIBITION worked out at 65%.

Regarding `Cc1cc(C)c2nc(CN3CCC(CN)CC3)cc(O)c2c1`, the INHIBITION was found to be 34.9%.

For `Cc1ccc(-c2nc(CNCC3CN(C)CCO3)cs2)o1` (centres undefined), the INHIBITION is 41.4%.

`CC(C)C(=O)N1CCCC([C@@H]2C[C@H](C(F)F)n3ncnc3N2)C1` (some centres undefined): the INHIBITION is recorded as 5.295%.

With `CC(C#N)CSc1ccccc1NCC(=O)NCc1cccs1` (centres undefined), the INHIBITION worked out at 58.3%.

Consider `COc1cccc2c1N(CC(=O)Nc1ccc(Cl)cn1)CCC2`, for which the INHIBITION is recorded as 33.1%.

With `CC(C)(C)CC(NC(=O)N1CCC(C(N)=O)CC1)C(F)(F)F` (centres undefined), the INHIBITION is -50.7%.

On to `CCOC(=O)N1CCN(C(=O)c2snnc2-c2ccc(OC)cc2)CC1`, for which the INHIBITION is listed as 4.66%.

As for `CN(Cc1cccc(C(N)=O)c1)Cc1nc2c(cnn2C)c(=O)[nH]1`, the INHIBITION amounted to -29.7%.

In the case of `N#Cc1ncn(CCC(=O)Nc2cc(Cl)ccc2Cl)n1`, the INHIBITION is -22.1%.

In the case of `Cc1nn(C)c(Cl)c1C1CCCN1c1ncnc2sccc12` (centres undefined), the INHIBITION was 42.6%.

`O=C(c1cccnc1)N1CCn2cc(CN3CCCC3)nc2C1`: the INHIBITION worked out at 31.1%.

Turning to `CCNc1nc2cn(-c3cccc(OC)c3)c(=O)c-2c[nH]1`, the INHIBITION is on record as -76.4%.

As to `CC(C)(C)S(=O)(=O)CCNC(=O)c1ccc2cc[nH]c2c1`, the INHIBITION is listed as -19.7%.

Consider `Cc1cccc(N2CCC3(CCN(C(=O)c4cccnc4)CC3)C2)n1`, for which the INHIBITION came out at 19.5%.

On to `CSc1ncn(-c2nc(N(C)C)nc(N(C)C)n2)n1`, for which the INHIBITION is recorded as 21.2%.

`O=C(O)c1c(-c2ccncc2)ncc2c1CCN(CC1CCOC1)C2` (centres undefined): the INHIBITION is on record as 34.9%.

In the case of `Cc1nc(C)c(CN2CCC(N(C)Cc3nnc(C4CC4)o3)C2)s1` (centres undefined), the INHIBITION is -21.9%.

Consider `COCCC(=O)N1CCC2(COCc3cnc(-c4cccnc4)nc32)C1` (centres undefined), for which the INHIBITION is recorded as 33.1%.

On to `O=C(c1cnccn1)N1CCC2(CC1)CCN(Cc1ccccn1)C2=O`, for which the INHIBITION stood at 53.2%.

For the compound `O=C(Cc1c[nH]c(=O)[nH]c1=O)N1CCC2(CCC(=O)N(C3CC3)C2)CC1`, the INHIBITION was found to be 58.2%.

For the compound `Cc1cc(C(F)(F)F)nc(CNC(=O)C2CCCCCN2C)n1` (centres undefined), the INHIBITION was determined as 54.5%.

Turning to `CC(C)COCCC(=O)Nc1cccnc1-n1cncn1`, the INHIBITION is 14.4%.

Regarding `CC(=O)c1ccc(NC(=O)N(CCN(C)C)Cc2ccc(C)s2)cc1`, the INHIBITION amounted to 26.6%.

Turning to `Cc1cc(N2CCCCC2)nc(N(CCO)CCO)c1C#N`, the INHIBITION was 31.8%.

As to `Cn1cc(CN2C[C@@H]3OCCN(c4ncccn4)[C@@H]3C2)cn1`, the INHIBITION is 83.5%.

In the case of `CCNC(=O)[C@@H]1C[C@@H](N)CN1C(=O)CCc1ccc(C)c(C)c1`, the INHIBITION stood at 15.3%.

For `Cn1ccnc1CN(CCCO)C1CCCc2ccccc21` (centres undefined), the INHIBITION is -26.8%.

With `CC(C)c1cc(N[C@@H](CO)C(N)=O)n2nccc2n1`, the INHIBITION was 42.3%.

Consider `Cc1cnn(CC2CCCCN2C(=O)Cc2c(C)nn(C)c2C)c1` (centres undefined), for which the INHIBITION was 7.08%.

`O[C@@H]1CN(c2noc(C3CC3)n2)CC[C@H]1c1ccc2ccccc2c1`: the INHIBITION is on record as 51.2%.

With `Cc1nn(CCN2CCSCC2)cc1CNCc1ccccn1`, the INHIBITION turned out to be 23.5%.

Take `c1ccc(COCCN2CCc3[nH]cnc3C2c2ccco2)cc1` (centres undefined): the INHIBITION is given as 63.3%.

For the compound `CN(C)C(=O)CN1CCC2(CCCN(Cc3cccn3C)C2)C1=O` (centres undefined), the INHIBITION was -10.2%.

Consider `CN(C)C(=O)CCCS(=O)(=O)Cc1cc(Cl)c2c(c1)OCO2`, for which the INHIBITION stood at 30.6%.

Turning to `Cc1cccc(Nc2ccc(C3CCCCN3)cn2)n1` (centres undefined), the INHIBITION worked out at 70.3%.

For `Cc1c(Cn2c(=O)cnc3ccccc32)cnn1C`, the INHIBITION came to 34%.
